From paper PMC4336329 (PLoS ONE, 2015)
Screen size: about 310,000 compounds; about 14,000 (4.5%) showed an effect of 50% or more. The effect is printed as a negative number. The sample as a whole holds a higher share of strong results than the screen did.

Each compound was assayed against human ether-à-go-go-related gene (hERG) potassium channel (human, UniProt Q12809) (assay: primary screen, population patch clamp on CHO cells stably expressing hERG; higher = less effect of the substance).
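Further: peak tail current of the secondary pulse compared with the same well before compound.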

Sequence of human ether-à-go-go-related gene (hERG) potassium channel (Q12809 whole entry, looked up): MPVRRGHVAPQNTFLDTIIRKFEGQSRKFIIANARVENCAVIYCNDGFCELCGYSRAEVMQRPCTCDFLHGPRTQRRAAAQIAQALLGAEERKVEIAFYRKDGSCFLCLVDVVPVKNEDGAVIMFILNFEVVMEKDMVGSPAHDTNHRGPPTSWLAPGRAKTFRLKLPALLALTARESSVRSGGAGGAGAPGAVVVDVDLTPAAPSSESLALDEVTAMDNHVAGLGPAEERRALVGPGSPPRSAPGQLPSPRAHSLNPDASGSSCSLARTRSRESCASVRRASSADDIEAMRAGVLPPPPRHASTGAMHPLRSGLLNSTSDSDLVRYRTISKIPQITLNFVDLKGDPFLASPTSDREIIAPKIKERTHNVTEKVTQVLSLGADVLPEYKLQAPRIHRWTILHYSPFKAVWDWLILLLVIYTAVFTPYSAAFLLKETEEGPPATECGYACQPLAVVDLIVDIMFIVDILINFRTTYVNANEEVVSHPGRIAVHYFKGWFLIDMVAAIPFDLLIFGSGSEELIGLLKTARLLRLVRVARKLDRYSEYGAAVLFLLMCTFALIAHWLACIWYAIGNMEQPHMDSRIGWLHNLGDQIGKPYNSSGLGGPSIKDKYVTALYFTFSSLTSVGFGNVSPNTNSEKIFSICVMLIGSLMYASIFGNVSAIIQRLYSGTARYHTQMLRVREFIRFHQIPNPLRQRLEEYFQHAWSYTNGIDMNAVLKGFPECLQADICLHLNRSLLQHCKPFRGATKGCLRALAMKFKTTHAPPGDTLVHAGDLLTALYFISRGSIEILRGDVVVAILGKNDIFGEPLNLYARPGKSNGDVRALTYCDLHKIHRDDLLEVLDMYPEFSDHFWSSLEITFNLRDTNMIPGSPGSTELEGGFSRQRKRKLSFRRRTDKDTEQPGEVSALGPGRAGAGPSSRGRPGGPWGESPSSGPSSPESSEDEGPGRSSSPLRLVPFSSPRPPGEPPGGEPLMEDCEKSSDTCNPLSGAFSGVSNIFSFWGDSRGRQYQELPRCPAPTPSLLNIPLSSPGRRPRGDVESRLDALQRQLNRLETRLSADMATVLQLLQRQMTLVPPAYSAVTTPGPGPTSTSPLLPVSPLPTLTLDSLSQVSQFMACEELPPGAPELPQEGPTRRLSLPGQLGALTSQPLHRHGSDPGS

| Structure (SMILES) | hERG current change (%, negative = inhibition) at 10uM [%] |
| --- | --- |
| C/C(=N/NS(=O)(=O)c1ccc(C)cc1)c1ccc(NC(=O)C(F)(F)F)cc1 | 10.7 |
| CCn1c(/C=C2\C(=O)Nc3ccccc32)nc2ccccc2c1=O | -18.3 |
| O=C(CSc1ncnc2c1nnn2Cc1ccccc1F)NCC1CCCO1 (centres unmarked) | -2.7 |
| CC(C)=CCN1CCN(C/C(Cl)=C/c2ccccc2)CC1CCO (centres unmarked) | -26.9 |
| CN(CC(=O)Nc1cccc(F)c1)C(=O)CCNC(=O)c1ccco1 | 16.7 |
| O=C(CCCc1nc2ccccc2s1)N1CCN(c2ccccc2F)CC1 | -31.3 |
| CCOC(=O)C1CCN(Cc2cc(C(C)(C)C)c(O)c(C(C)(C)C)c2)CC1 | -63.1 |
| O=C(NC1CCCC1)c1cccc(Cl)c1 | 29.8 |
| CCN(CC)CCN(C(=O)c1ccc2ccccc2c1)c1nc2ccc(OC)cc2s1.Cl | -30 |
| COc1ccccc1NC(=O)CN1C(=O)NC2(CCCCCCC2)C1=O | 1.08 |
| Cc1cc(C)n(-c2ccc(Cl)c(C(=O)OCC(=O)N3CCCCC3C)n2)n1 (centres unmarked) | -4.12 |
| Cc1cccc(-c2nn(-c3ccccc3)cc2C(=O)N2CCN(C3CCS(=O)(=O)C3)CC2)c1 (centres unmarked) | -36.6 |
| Cn1c2c(c(=O)c3ccccc31)CCC(C)(C)O2 | -3.57 |
| O=C(NNc1nc2ccccc2nc1C(F)(F)F)c1ccccc1 | 11.9 |
| Cc1ccc(C)c(-n2c(SCC(=O)Nc3nonc3C)nnc2-c2ccoc2C)c1 | -61.2 |
| CCN(CC(=O)NCc1ccc(F)cc1)C(=O)CN1CCN(c2cc(Cl)ccc2C)CC1 | -73.1 |
| O=C1Oc2ccccc2C(=O)/C1=C/N1CCN(c2ccccc2F)CC1 | -0.353 |
| Cc1cc(C)n2nc(NCc3ccccc3)nc2n1 | -9.34 |
| Cc1cc(C)cc(Nc2cnn(C34CC5CC(CC(CC(=O)O)(C5)C3)C4)c(=O)c2Cl)c1 | 5.39 |
| O=C(Nc1ccon1)C12CC3CC(C1)CC(n1cnc([N+](=O)[O-])n1)(C3)C2 | -50.5 |
| CCOCCCNC(=O)c1cc2c(s1)-c1ccccc1SC2 | -5.28 |

| Structure (SMILES) | hERG current change (%, negative = inhibition) at 10uM [%] |
| --- | --- |
| COc1ccc(OCC(=O)N2CC3(C)CC2CC(C)(C)C3)cc1 (centres unmarked) | -21.2 |
| OCCC1CN(Cc2ccc(F)cc2)CCN1CCCc1ccccc1 (centres unmarked) | -68.2 |
| COc1cc(C(=O)OCCCN(C)C)cc(OC)c1OC.Cl | 4.69 |
| Br.COC(=O)c1ccc(OCCN2C3=NCCN3c3ccccc32)cc1 | -68.7 |
| CCOC(=O)C1(CCOc2ccccc2)CCN(Cc2ccc(C)o2)CC1 | -75 |
| O=C(N/N=C/c1cc(Br)cc(Br)c1O)c1ccncc1 | 15.6 |
| CC(C)C(c1nnnn1Cc1ccc(F)cc1)N1CCSCC1 (centres unmarked) | -20.7 |
| Clc1ccc(-c2nnc3n2CCCS3)cc1 | 6.34 |
| Cc1ccc2cc3cc(C(=O)NCCCN4CCc5ccccc5C4)oc3nc2c1 | -54.9 |
| COc1ccc(NC(=O)COC(=O)[C@@H]2CCCN2S(=O)(=O)c2ccccc2F)c(OC)c1 | -18.2 |
| Cc1cc(C(C)(C)C)n2nc(C)c(-c3ccccc3)c2n1 | 13.9 |
| CC(=O)c1ccc(OCc2cc(C(=O)NCCc3ccc(Cl)cc3)no2)cc1 | -29.7 |
| COc1ccc(Oc2ccc(C(F)(F)F)cc2NC(=O)c2ccc(OC)cc2)cc1 | 12.5 |
| NC(=S)N/N=C1\c2ccccc2-c2c(C(=O)O)cccc21 | 12.7 |
| CCN(CC)c1ccc2cc(C(N)=O)c(=O)oc2c1 | 9.31 |
| COc1ccc2[nH]c(=O)c(-c3nnn(-c4ccccc4)n3)cc2c1 | -1.01 |
| CCO[C@@H]1OC(C(=O)NCc2nc3ccccc3[nH]2)=C[C@H](c2ccccc2)[C@H]1CCCO | -25.4 |
| CCC(C)NC(=O)C1CCN(S(=O)(=O)N2CCOCC2)CC1 (centres unmarked) | 22.8 |
| CCOC(=O)C1CCCN(S(=O)(=O)c2ccc(Br)c(OC)c2)C1 (centres unmarked) | -14.3 |
| Cc1cccc(NS(=O)(=O)c2c(C)nc3scc(C)n3c2=O)c1 | -65.2 |
